This is an account of results in PubChem BioAssay (EPA / NIEHS).

SMILES strings stand for the structures. Active and inactive are the calls of the source. The calls were made as follows: active = hit-call score of the fitted dose curve at least 0.9, where 1 is the maximum; inactive = score below 0.9.

By AC50 is commonly meant the midpoint of the concentration-response curve, whichever way the signal moves.

The nature of test [1]: ATG_GLI_CIS: Attagene CIS-FACTORIAL HepG2 Assay for human Zinc Finger Protein GLI1 (AID 2282945). The conditions noted are these: HepG2, Attagene cis-factorial reporter mRNA, GLI element; actives raise or lower the signal. The essentials:
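HepG2 cells transiently transfected with cis-promoter multiplexed reporter units report endogenous transcription factor activity. After 24 h chemical exposure, reporter mRNA was quantified by RT-PCR, 6-FAM labelling, HpaI digestion and capillary electrophoresis, with bidirectional fitting against DMSO.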

The target in test [2] is Bile acid receptor (Homo sapiens) (UniProt Q96RI1). Nature of the test: ATG_IR1_CIS: Attagene CIS-FACTORIAL HepG2 Assay for human Nuclear Receptor Subfamily 1 Group H Member 4 (NR1H4), IR1 submotif (AID 2282946). The conditions noted are these: IR1 reporter transcription, actives raise or lower the signal. Summed up: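 Transient MRTU transfection, HepG2; 24 h dosing; RNA → RT-PCR → 6-FAM primer extension → HpaI digest → capillary electrophoresis fluorescence. Gain/loss of signal fitted relative to DMSO.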
Bile acid receptor (Homo sapiens), sequence (Q96RI1 whole entry, looked up): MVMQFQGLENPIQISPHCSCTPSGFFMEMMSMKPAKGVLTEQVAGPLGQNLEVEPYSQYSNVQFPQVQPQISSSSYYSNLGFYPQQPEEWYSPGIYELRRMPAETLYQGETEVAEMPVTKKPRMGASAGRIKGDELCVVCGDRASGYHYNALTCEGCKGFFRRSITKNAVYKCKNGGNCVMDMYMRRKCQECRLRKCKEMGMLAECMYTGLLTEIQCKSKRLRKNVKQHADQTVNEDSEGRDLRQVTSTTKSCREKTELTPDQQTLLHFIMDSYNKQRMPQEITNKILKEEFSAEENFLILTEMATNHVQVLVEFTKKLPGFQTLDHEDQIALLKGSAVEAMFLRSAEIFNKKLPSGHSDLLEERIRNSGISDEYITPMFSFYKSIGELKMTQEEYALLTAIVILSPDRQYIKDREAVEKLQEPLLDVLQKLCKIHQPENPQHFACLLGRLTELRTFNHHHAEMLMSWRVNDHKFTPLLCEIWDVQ

Test [3] is described as follows: ATG_GRE_CIS: Attagene CIS-FACTORIAL HepG2 Assay for human Glucocorticoid Response Elements (GRE) (AID 2282947). As to conditions: HepG2 GRE cis-reporter, Attagene multiplex mRNA; actives raise or lower the signal. Summed up: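 HepG2 cells transiently transfected with multiple cis-promoter reporter units measure endogenous TF activity; 24 h compound exposure. Reporter mRNA quantified by RT-PCR, FAM labelling, HpaI digestion and capillary electrophoresis; bidirectional fit vs DMSO baseline.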

A short description of test [4]: ATG_ISRE_CIS: Attagene CIS-FACTORIAL HepG2 Assay for human Interferon Regulatory Factor 1 (IRF1) binding to an Interferon-Stimulated Response Element (ISRE) (AID 2282948). The conditions noted are these: HepG2 ISRE cis-reporter (Attagene), mRNA transcription readout; actives raise or lower the signal. Summed up: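 HepG2 cells transiently transfected with multiplexed cis-promoter reporter units; after 24 h compound exposure, reporter mRNA quantified by RT-PCR, FAM labelling, HpaI digestion and capillary electrophoresis. Bidirectional fit versus DMSO baseline.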

Test [5] in a line: ATG_M_32_CIS: Attagene CIS-FACTORIAL HepG2 Assay for M32 Transcription Factor (Internal Marker) (AID 2282949).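 Also: background control marker of the multiplexed CIS panel rather than a real target.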 As to conditions: HepG2 Attagene cis-factorial M32 reporter, mRNA; actives raise or lower the signal. The essentials:
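Following 24 h chemical exposure of HepG2 cells transiently expressing cis-promoter reporter constructs, reporter transcript levels were determined by RT-PCR with fluorescent labelling and capillary electrophoresis, then fitted bidirectionally against DMSO.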

A short description of test [6]: ATG_M_06_CIS: Attagene CIS-FACTORIAL HepG2 Assay for M06 Transcription Factor (Internal Marker) (AID 2282950). The conditions noted are these: HepG2 Attagene CIS-FACTORIAL M06 internal marker reporter; actives raise or lower the signal. Summed up:
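HepG2 liver cells, 24 h exposure. Reporter transcripts from transfected cis-element constructs quantified by RT-PCR/capillary electrophoresis fluorescence. Bidirectional curve fit against DMSO.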

The target in test [7] is Hypoxia-inducible factor 1-alpha (Homo sapiens) (UniProt Q16665). Nature of the test: ATG_HIF1a_CIS: Attagene CIS-FACTORIAL HepG2 Assay for human Hypoxia Inducible Factor 1 (HIF1A) (AID 2282951). As to conditions: HepG2 Attagene cis-factorial HIF1a reporter transcription; actives raise or lower the signal. The essentials: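 Measures endogenous transcription-factor activity through cis-regulated reporter mRNA in HepG2. Cells dosed 24 h; transcripts quantified by RT-PCR with 6-FAM-labelled products separated by capillary electrophoresis; DMSO serves as negative control.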
Hypoxia-inducible factor 1-alpha (Homo sapiens), sequence (Q16665 whole entry, looked up): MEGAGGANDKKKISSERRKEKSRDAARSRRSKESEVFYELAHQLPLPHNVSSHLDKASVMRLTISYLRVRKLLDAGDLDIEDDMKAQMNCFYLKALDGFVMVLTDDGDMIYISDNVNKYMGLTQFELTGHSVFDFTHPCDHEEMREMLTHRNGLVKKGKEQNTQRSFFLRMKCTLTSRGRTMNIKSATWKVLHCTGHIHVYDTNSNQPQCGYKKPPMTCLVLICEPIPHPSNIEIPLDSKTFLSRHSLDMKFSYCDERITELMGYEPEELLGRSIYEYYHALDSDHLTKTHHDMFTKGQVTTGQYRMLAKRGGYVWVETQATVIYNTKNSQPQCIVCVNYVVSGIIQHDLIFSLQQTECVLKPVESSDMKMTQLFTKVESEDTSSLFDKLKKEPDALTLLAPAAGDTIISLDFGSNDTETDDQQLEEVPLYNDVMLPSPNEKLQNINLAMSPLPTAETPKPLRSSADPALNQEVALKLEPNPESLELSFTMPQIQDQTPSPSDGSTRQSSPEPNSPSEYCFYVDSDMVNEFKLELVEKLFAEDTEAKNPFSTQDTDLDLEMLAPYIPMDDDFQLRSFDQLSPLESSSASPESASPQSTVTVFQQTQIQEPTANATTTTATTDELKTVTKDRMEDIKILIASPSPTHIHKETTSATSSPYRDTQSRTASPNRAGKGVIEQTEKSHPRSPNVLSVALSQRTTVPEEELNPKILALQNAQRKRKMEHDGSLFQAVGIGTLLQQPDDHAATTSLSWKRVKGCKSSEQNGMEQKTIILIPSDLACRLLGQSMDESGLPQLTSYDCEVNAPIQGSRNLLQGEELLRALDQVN

Test [8] concerns the target Hepatocyte nuclear factor 6 (Homo sapiens) (UniProt Q9UBC0). Nature of the test: ATG_HNF6_CIS: Attagene CIS-FACTORIAL HepG2 Assay for human Hepatocyte Nuclear Factor 6 (HNF6) (AID 2282952). As to conditions: HepG2 Attagene cis-factorial HNF6 reporter transcription; actives raise or lower the signal. Summed up:
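HepG2 cells transiently transfected with cis-element-driven multiplexed reporter units measuring endogenous transcription factor activity. After 24 h exposure, reporter mRNA quantified by RT-PCR, FAM-labelled fragments and capillary electrophoresis; bidirectional fitting versus DMSO.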

Test [9] addresses Heat shock factor protein 1 (Homo sapiens) (UniProt Q00613). The test can be described thus: ATG_HSE_CIS: Attagene CIS-FACTORIAL HepG2 Assay for human Heat Shock Transcription Factor 1 (HSE) (AID 2282953). The conditions noted are these: HepG2 HSE cis-reporter, Attagene RNA transcription; actives raise or lower the signal. Summed up:
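Endogenous transcription factor activity captured via cis-promoter reporter units transfected into HepG2; treatment lasted 24 h. Fluorescence intensity of reporter fragments analysed with bidirectional curve fitting, DMSO baseline.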

Test [10] can be described thus: ATG_MRE_CIS: Attagene CIS-FACTORIAL HepG2 Assay for human Metal Responsive Element (MRE) (AID 2282954). The conditions noted are these: HepG2 MRE cis-reporter transcription, Attagene multiplex; actives raise or lower the signal. The essentials: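 HepG2 cells transiently transfected with multiple cis-element reporter units measure endogenous MTF1-driven transcription. After 24 h compound exposure, reporter mRNA is quantified by RT-PCR with 6-FAM labelling, HpaI digestion and capillary electrophoresis; bidirectional fits versus DMSO.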

A short description of test [11]: ATG_PBREM_CIS: Attagene CIS-FACTORIAL HepG2 Assay for human Phenobarbital-responsive Enhancer Module (PBREM) (AID 2282955). The conditions noted are these: HepG2 PBREM cis-reporter, Attagene multiplexed transcription; actives raise or lower the signal. The essentials:
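Fluorescence of labelled reporter cDNA fragments, resolved by capillary electrophoresis, gives mRNA induction in transfected HepG2 cells treated for 24 h; DMSO serves as negative control and baseline.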

Test [12] addresses Paired box protein Pax-6 (Homo sapiens) (UniProt P26367). Nature of the test: ATG_Pax6_CIS: Attagene CIS-FACTORIAL HepG2 Assay for human Paired Box 6 (PAX6) (AID 2282956). The conditions noted are these: HepG2 CIS-FACTORIAL PAX6 reporter transcription, RNA readout; actives raise or lower the signal. Summed up: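 HepG2 cells transiently transfected with multiplexed cis-promoter reporter units (endogenous TF activity) were dosed for 24 h. Reporter mRNA was quantified by RT-PCR, 6-FAM labeling, HpaI digestion and capillary electrophoresis; bidirectional fitting versus DMSO baseline.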

Test [13] can be described thus: ATG_PXRE_CIS: Attagene CIS-FACTORIAL HepG2 Assay for human Pregnane X Receptor Element (PXRE) (AID 2282957). The conditions noted are these: HepG2 Attagene CIS-FACTORIAL PXRE reporter, mRNA; actives raise or lower the signal. Summed up:
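HepG2 cells transiently transfected with cis-element-driven multiplexed reporter units; after 24 h chemical exposure, reporter mRNA measured by RT-PCR, 6-FAM labelling, HpaI digestion and capillary electrophoresis. Bidirectional fitting relative to DMSO.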

The nature of test [14]: ATG_PPRE_CIS: Attagene CIS-FACTORIAL HepG2 Assay for human Peroxisome Proliferator-activated Response Element (PPRE) (AID 2282958). As to conditions: HepG2 PPRE cis-element reporter, Attagene transcription factor profiling; actives raise or lower the signal. Summed up:
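Cells are first transfected transiently with the multiplexed reporter library, then dosed for 24 h. Total RNA is reverse-transcribed, amplified, fluorescently end-labeled and HpaI-cut before capillary electrophoresis; activity is fitted bidirectionally against DMSO controls.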

Test [15] is described as follows: ATG_RORE_CIS: Attagene CIS-FACTORIAL HepG2 Assay for human RAR-related Orphan Receptor Element (RORE) (AID 2282959). The conditions noted are these: HepG2 Attagene cis-factorial RORE reporter, mRNA; actives raise or lower the signal. Summed up: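 Cells were HepG2 carrying transfected cis-regulated reporter constructs, dosed for 24 hours. Total RNA was reverse-transcribed and reporter cDNA amplified, fluorescently labeled and sized by capillary electrophoresis. Activity was fitted bidirectionally relative to DMSO.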

Test [16] in a line: ATG_Sox_CIS: Attagene CIS-FACTORIAL HepG2 Assay for human SRY-box transcription factor (SOX) (AID 2282960). As to conditions: HepG2 Attagene cis-factorial SOX reporter, mRNA; actives raise or lower the signal. The essentials: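 Transient MRTU transfection of HepG2; 24 h compound incubation; TriZol RNA, oligo(dT) RT, PCR, 6-FAM primer extension, HpaI cut, CE. Bidirectional fit, DMSO = baseline.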

In test [17] the target is Transcription factor Sp1 (Homo sapiens) (UniProt P08047). The test can be described thus: ATG_Sp1_CIS: Attagene CIS-FACTORIAL HepG2 Assay for human Specificity Protein 1 (Sp1) (AID 2282961). The conditions noted are these: HepG2 Sp1 cis-reporter transcription, actives raise or lower the signal. The essentials: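 Endogenous Sp1 activity was gauged in human liver HepG2 cells bearing transfected reporter units under a cis-regulating promoter. After 24 h dosing, reporter mRNA was quantified by RT-PCR with capillary electrophoresis, and activity fitted bidirectionally versus DMSO.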
Transcription factor Sp1 (Homo sapiens), sequence (P08047 whole entry, looked up): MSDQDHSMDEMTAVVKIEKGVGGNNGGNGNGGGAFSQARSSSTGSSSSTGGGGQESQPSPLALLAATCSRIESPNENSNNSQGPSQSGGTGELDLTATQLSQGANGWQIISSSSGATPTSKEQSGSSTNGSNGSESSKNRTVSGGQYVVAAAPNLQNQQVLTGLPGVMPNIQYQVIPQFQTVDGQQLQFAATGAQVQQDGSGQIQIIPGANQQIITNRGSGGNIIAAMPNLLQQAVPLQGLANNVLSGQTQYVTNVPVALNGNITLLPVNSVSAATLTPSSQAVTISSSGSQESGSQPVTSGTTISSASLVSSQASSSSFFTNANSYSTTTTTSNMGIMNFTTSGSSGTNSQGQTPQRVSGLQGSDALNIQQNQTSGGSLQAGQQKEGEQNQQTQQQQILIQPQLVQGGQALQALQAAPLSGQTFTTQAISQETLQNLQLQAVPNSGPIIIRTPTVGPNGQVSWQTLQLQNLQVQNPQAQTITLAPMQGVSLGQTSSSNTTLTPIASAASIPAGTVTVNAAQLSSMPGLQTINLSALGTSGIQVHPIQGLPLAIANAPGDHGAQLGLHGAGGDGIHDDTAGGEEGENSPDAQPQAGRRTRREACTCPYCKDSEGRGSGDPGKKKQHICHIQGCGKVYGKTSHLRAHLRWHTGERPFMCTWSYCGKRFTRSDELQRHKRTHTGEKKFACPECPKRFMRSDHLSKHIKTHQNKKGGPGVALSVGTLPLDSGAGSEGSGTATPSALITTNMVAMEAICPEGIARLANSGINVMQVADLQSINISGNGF

A short description of test [18]: ATG_SREBP_CIS: Attagene CIS-FACTORIAL HepG2 Assay for human Sterol Regulatory Element Binding (SREBP) (AID 2282962). The conditions noted are these: HepG2 Attagene cis-factorial SREBP reporter, mRNA; actives raise or lower the signal. The essentials: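 HepG2 cells transiently transfected with multiplexed cis-element reporter units report endogenous transcription factor activity. After 24 h of chemical exposure, reporter mRNA was quantified by RT-PCR, 6-FAM labelling, HpaI digestion and capillary electrophoresis; bidirectional fits used DMSO as baseline.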

The target of test [19] is Signal transducer and activator of transcription 3 (Homo sapiens) (UniProt P40763). The test can be described thus: ATG_STAT3_CIS: Attagene CIS-FACTORIAL HepG2 Assay for human Signal Transducer and Activator of Transcription 3 (STAT3) (AID 2282963). As to conditions: HepG2, Attagene cis-factorial STAT3 reporter transcription; actives raise or lower the signal. The essentials: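 HepG2 cells transiently transfected with cis-element-driven multiple reporter transcription units; after 24 h chemical exposure, reporter mRNA measured by RT-PCR, 6-FAM primer-extension labelling, HpaI digestion and capillary electrophoresis. Bidirectional fitting versus DMSO baseline.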
Signal transducer and activator of transcription 3 (Homo sapiens), sequence (P40763 whole entry, looked up): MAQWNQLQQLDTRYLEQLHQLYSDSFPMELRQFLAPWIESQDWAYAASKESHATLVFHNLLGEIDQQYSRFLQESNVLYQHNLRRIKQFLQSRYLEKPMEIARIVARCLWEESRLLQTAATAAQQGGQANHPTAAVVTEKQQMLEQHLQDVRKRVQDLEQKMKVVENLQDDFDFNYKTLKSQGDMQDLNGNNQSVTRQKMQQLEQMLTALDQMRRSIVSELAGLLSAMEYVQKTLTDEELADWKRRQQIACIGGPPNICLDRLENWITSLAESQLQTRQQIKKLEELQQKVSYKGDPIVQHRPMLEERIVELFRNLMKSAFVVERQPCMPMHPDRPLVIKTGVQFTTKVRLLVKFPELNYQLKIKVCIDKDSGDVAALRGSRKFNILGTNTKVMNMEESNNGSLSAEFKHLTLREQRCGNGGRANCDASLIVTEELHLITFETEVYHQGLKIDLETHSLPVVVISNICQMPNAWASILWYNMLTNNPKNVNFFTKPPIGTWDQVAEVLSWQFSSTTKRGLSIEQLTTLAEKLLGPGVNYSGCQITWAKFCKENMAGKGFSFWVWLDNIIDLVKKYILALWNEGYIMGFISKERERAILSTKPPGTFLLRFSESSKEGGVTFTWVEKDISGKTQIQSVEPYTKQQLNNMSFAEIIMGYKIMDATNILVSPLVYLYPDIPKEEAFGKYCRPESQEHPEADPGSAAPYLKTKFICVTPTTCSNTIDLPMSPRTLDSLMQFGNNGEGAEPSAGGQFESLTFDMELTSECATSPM

Test [20] can be described thus: ATG_TA_CIS: Attagene CIS-FACTORIAL HepG2 Assay for human TA Basal Promoter (AID 2282964). As to conditions: HepG2 Attagene CIS-factorial TA basal promoter reporter; actives raise or lower the signal. The essentials:
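Fluorescence from labelled RT-PCR reporter fragments, separated by capillary electrophoresis, gives the signal. Cells: HepG2 transiently carrying multiple reporter units, 24 h chemical dosing. Gain or loss relative to DMSO.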

Heat shock factor protein 1 (Homo sapiens), sequence (Q00613 whole entry, looked up, the tested form may be a part): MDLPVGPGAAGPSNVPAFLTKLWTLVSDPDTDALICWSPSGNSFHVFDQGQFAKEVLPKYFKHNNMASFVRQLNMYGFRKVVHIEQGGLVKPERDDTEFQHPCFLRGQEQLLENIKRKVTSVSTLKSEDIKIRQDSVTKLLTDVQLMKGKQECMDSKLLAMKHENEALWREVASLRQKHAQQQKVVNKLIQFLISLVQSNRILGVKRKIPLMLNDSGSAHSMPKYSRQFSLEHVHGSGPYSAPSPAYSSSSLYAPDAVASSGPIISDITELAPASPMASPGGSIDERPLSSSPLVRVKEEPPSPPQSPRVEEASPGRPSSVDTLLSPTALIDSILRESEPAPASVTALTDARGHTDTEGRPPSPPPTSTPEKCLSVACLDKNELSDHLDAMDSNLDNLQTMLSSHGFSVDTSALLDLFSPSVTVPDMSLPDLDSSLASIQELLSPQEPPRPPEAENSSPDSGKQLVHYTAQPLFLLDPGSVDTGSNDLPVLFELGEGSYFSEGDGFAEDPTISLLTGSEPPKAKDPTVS
Hepatocyte nuclear factor 6 (Homo sapiens), sequence (Q9UBC0 whole entry, looked up, the tested form may be a part): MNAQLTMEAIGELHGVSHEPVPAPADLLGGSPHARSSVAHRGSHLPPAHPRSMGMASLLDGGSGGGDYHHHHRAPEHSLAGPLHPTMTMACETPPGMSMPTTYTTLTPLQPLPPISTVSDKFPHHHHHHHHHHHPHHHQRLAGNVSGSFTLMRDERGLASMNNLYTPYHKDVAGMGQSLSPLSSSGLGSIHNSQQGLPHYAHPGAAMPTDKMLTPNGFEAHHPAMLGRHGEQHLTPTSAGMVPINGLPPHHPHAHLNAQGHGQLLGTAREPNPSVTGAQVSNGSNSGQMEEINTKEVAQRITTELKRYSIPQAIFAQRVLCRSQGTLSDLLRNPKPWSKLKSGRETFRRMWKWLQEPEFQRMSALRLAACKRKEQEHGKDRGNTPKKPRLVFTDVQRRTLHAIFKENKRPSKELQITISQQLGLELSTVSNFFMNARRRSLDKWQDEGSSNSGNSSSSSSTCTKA
Paired box protein Pax-6 (Homo sapiens), sequence (P26367 whole entry, looked up): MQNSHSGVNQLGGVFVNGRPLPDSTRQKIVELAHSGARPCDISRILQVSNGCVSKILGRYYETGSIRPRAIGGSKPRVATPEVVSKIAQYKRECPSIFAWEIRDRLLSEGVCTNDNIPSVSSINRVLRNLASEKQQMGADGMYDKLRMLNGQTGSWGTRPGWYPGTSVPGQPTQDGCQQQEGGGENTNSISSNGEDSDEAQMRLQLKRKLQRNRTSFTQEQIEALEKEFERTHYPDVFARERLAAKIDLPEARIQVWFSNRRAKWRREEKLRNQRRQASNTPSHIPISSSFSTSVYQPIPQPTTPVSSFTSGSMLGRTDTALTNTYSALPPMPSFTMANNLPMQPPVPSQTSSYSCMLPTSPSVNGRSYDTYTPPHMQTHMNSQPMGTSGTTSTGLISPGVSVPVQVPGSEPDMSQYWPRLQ

With `Cc1cccc(N(C)C)c1`, the call in test [1], in test [2], in [3], in test [4], in test [5] and in test [6] was inactive. For the same compound, the result in test [7], in test [8], in [9], in test [10], in [11] and in test [12] was inactive. Moreover, the outcome in test [13], in test [14], in [15], in test [16], in [17] and in test [18] was inactive. In addition, the compound was called inactive in test [19] and in test [20].

For `CCCCCCCOC(=O)c1ccccc1C(=O)OCCCCCCC`, the outcome in test [1], in test [2], in test [3], in [4], in test [5] and in [6] was inactive. Besides, the outcome in test [7], in test [8], in test [9], in [10], in test [11] and in [12] was inactive. In addition, the compound was called inactive in test [14], in test [15], in test [16], in [17], in test [18] and in [19]. Moreover, the call in test [20] was inactive. Further, the AC50 in [13] is 5.36 µM (active).

As to `FC(F)(F)C(F)(F)C(F)(F)C(F)(F)C(F)(F)C(F)(F)CC1CO1` (stereo not given), the result in test [1], in [2], in test [3], in [4], in [5] and in [6] was inactive. Also, the compound was called inactive in test [7], in [8], in test [9], in test [10], in test [11] and in [12]. Moreover, the call in test [13], in [14], in test [15], in [16], in test [17] and in test [18] was inactive. The result in test [19] and in test [20] was inactive.

As to `O=C(O)C(F)(F)C(F)(F)C(F)(F)F`, the outcome in test [1], in test [2], in [3], in test [4], in test [5] and in test [6] was inactive. The outcome in test [7], in test [8], in test [9], in test [10], in test [11] and in test [12] was inactive. Besides, the outcome in test [13], in [14], in test [15], in test [16], in test [17] and in [18] was inactive. In addition, the compound was called inactive in [19] and in test [20].

`CCCCCCOC(=O)c1ccccc1`: the outcome in [1], in [2], in test [3], in test [4], in [5] and in test [6] was inactive. Also, the call in [7], in [8], in test [9], in test [10], in test [11] and in test [12] was inactive. Moreover, the outcome in [13], in test [14], in test [15], in test [16], in [17] and in test [18] was inactive. Moreover, the compound was called inactive in test [19] and in test [20].

Consider `CCCCNc1ccccc1`, for which the call in test [1], in test [2], in test [3], in test [4], in [5] and in [6] was inactive. For the same compound, the call in test [7], in test [8], in test [9], in test [10], in test [11] and in test [12] was inactive. For the same compound, the compound was called inactive in test [14], in [15], in test [16], in test [17], in test [18] and in test [19]. The compound was called inactive in [20]. Also, the AC50 in test [13] is 100 µM (active).
